According to PubChem BioAssay (NCATS):
Inconclusive results are not listed. Where a call stands in place of a potency, no number is given. A number with no mark means an inactive call. Active and inactive are the calls of the source. Calls come from the whole dose curve; as a rule, active = well fitted inhibition curve with a large enough effect; inconclusive = small, poorly fitted or top-dose-only effect; inactive = no such curve, though single readings can be large or run the other way.

molecular target: Retinal dehydrogenase 2 (Homo sapiens) (UniProt O94788); experiment: qHTS for Inhibitors of the Aldehyde Dehydrogenase Family (ALDH1A2) Confirmation screens (AID 2061314); conditions: ALDH1A2 enzyme inhibition qHTS confirmation; series mostly up to 45.9 µM; note: nearly all actives have a fitted effect of over 65% in size

SMILES	Potency
C[C@@]1(C(=O)O)CC[C@]2(C)CC[C@]3(C)C4=CC(=O)c5cc(O)c(O)cc5[C@]4(C)CC[C@@]3(C)[C@@H]2C1	inactive
CO[C@@H]1[C@H](O)[C@@H](O[C@@H]2C[C@H]3CC[C@@H]4C(CC[C@]5(C)[C@@H](C6=CC(=O)OC6)CC[C@]45O)[C@@]3(C)[C@H](O)C2)O[C@H](C)[C@@H]1O (some centres undefined)	inactive
COc1ccc2c(c1)c(CCN(C)C)cn2S(=O)(=O)c1ccccc1	inactive
O=S(=O)(c1ccccc1F)N1CCOc2c(N3CCNCC3)cccc21	inactive
CCCN(CCC)[C@@H]1CCc2ccc3[nH]c(C#N)cc3c2C1	inactive
Cc1[nH]c2ccc(Cl)cc2c1CCN(C)C	inactive

molecular target: Retinaldehyde dehydrogenase 3 (Homo sapiens) (UniProt P47895); experiment: qHTS for Inhibitors of the Aldehyde Dehydrogenase Family (ALDH1A3) Primary screen (AID 2061315); conditions: ALDH inhibition qHTS; series mostly up to 56 µM; note: potency is the fitted concentration of half-maximal effect

SMILES	Potency
C[C@@]1(C(=O)O)CC[C@]2(C)CC[C@]3(C)C4=CC(=O)c5cc(O)c(O)cc5[C@]4(C)CC[C@@]3(C)[C@@H]2C1	4.47 µM (active)
CO[C@@H]1[C@H](O)[C@@H](O[C@@H]2C[C@H]3CC[C@@H]4C(CC[C@]5(C)[C@@H](C6=CC(=O)OC6)CC[C@]45O)[C@@]3(C)[C@H](O)C2)O[C@H](C)[C@@H]1O (some centres undefined)	inactive
Cc1cc(C(=O)CN2CCCC2)c(C)n1-c1ccc(F)cc1	inactive
COc1ccc2c(c1)c(CCN(C)C)cn2S(=O)(=O)c1ccccc1	inactive
CCC(C)C1NC(=O)C(C(C)=O)=C1O (centres undefined)	inactive
NNC(=O)c1nn(Cc2ccc(Cl)cc2Cl)c2ccccc12	inactive
O=S(=O)(c1ccccc1F)N1CCOc2c(N3CCNCC3)cccc21	inactive
CCCN(CCC)[C@@H]1CCc2ccc3[nH]c(C#N)cc3c2C1	inactive
Cc1[nH]c2ccc(Cl)cc2c1CCN(C)C	inactive

molecular target: Aldehyde dehydrogenase 1A1 (Homo sapiens) (UniProt P00352); experiment: qHTS for Inhibitors of the Aldehyde Dehydrogenase Family (ALDH1A1) Confirmatory screens (AID 2061316); conditions: ALDH inhibition qHTS; series mostly up to 47.3 µM; note: nearly all actives have a fitted effect of over 65% in size

SMILES	Potency
C[C@@]1(C(=O)O)CC[C@]2(C)CC[C@]3(C)C4=CC(=O)c5cc(O)c(O)cc5[C@]4(C)CC[C@@]3(C)[C@@H]2C1	inactive
CO[C@@H]1[C@H](O)[C@@H](O[C@@H]2C[C@H]3CC[C@@H]4C(CC[C@]5(C)[C@@H](C6=CC(=O)OC6)CC[C@]45O)[C@@]3(C)[C@H](O)C2)O[C@H](C)[C@@H]1O (some centres undefined)	inactive
O=S(=O)(c1ccccc1F)N1CCOc2c(N3CCNCC3)cccc21	inactive

test system: not listed separately; experiment: BET inhibitor-based combinations targeting novel dependencies in MECOM-rearranged (r) AML: SET-2 cell line (AID 2202231); conditions: SET-2 AML cells viability, CellTiter-Glo luminescence, 48 h; viability: stronger effect = lower value, concentration not given here; note: nearly all actives have a fitted effect of over 35% in size; note: potency is the fitted concentration of half-maximal effect
How it was run: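 Each compound was tested at eleven concentrations on cells seeded at 500/well. After two days' incubation, ATP-based luminescence reported viability; responses relative to DMSO and blank wells yielded AUC and cell-line-centred Z-AUC.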

SMILES	viability	Potency
Cn1c(CCCC(=O)O)nc2cc(N(CCCl)CCCl)ccc21	78.5%	
O=P1(N(CCCl)CCCl)NCCCO1 (centres undefined)	114%	
COc1ccc(C(=O)N2CCCC2=O)cc1	119%	
O=C(O)c1nn(Cc2ccc(Cl)cc2Cl)c2ccccc12	107%	
CC[C@@]1(O)C(=O)OCc2c1cc1n(c2=O)Cc2cc3ccccc3nc2-1		0.0132 µM (active)
CC[C@@H](C(N)=O)N1CCCC1=O	108%	
